Gli-Sufu block = blocks Gli-Sufu signaling in a luciferase reporter; Sufu-KO-LIGHT fibroblasts, Gli luciferase reporter luminescence; inhibition, % at 5 µM; actives 0.74% (n = 340,000); AID 588413;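 active means inhibition above about 55%, limit read from the data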
LRH-1 inv ag = suppresses constitutive activity of human LRH-1 | HEK293T StAR-luciferase reporter, LRH-1 transfected, 24 h | inhibition, % at 3.6 µM | O00482 | actives 0.13% (n = 360,000) | AID 602396;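 active means inhibition above the mean inhibition of all tested compounds plus 3 SD, cut at about 73% in these data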
Target sequence (O00482 whole entry, looked up): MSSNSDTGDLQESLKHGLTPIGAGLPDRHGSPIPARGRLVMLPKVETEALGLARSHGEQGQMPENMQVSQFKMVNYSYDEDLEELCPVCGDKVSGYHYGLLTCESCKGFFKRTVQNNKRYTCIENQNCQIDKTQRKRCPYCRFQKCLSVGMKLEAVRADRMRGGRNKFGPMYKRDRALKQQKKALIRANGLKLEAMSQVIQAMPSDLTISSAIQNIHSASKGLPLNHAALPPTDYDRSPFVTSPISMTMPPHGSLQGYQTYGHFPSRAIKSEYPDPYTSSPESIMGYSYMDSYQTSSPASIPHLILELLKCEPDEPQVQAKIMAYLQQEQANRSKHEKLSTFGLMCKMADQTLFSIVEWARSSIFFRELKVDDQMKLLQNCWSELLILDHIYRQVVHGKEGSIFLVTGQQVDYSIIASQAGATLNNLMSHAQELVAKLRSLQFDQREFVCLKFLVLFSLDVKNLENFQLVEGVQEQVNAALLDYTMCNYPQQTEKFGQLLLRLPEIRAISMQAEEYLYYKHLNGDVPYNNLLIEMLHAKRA
SRC3 inh = inhibitors of human steroid receptor coactivator 3 (SRC3); Q9Y6Q9; HEK293 GAL4-SRC3 luciferase reporter, luminescence; inhibition, % at 3.6 µM; actives 0.17% (n = 360,000); AID 588352;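 active means inhibition above a per-campaign cutoff, the mean of all compounds plus 3 SD, cut at about 60% in these data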;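 further: higher means less SRC3-driven luciferase light from the GAL4 reporter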
NCOA1 inh = inhibitors of human steroid receptor coactivator 1 (SRC1) | Q15788 | HEK293 GAL4-SRC1 luciferase reporter, luminescence | inhibition, % at 3.6 µM | actives 0.12% (n = 360,000);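 active means inhibition above the campaign mean plus 3 SD, with each screening campaign given its own cutoff, cut at about 60% in these data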
NCOA2 inhibitor = human SRC2 (NCOA2) inhibition; Q15596; HEK293 GAL4-SRC2 luciferase reporter, luminescence; AID 651957; inhibition, % at 9 µM; actives 0.17% (n = 370,000);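 active means inhibition above the mean inhibition of all tested compounds plus 3 SD, set per campaign, cut at about 52% in these data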
Gli-Sufu confirm = Gli-SUFU antagonism confirmation, single concentration; inhibition, % at 5 µM; shares compounds with Gli-Sufu block; Sufu-KO-LIGHT cells, Gli luciferase reporter, luminescence; actives 40% (n = 2,500);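 active means mean inhibition at 5 µM reaching about 45%, limit read from the data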
SufuKO cytotox = cytotoxic in Gli-SUFU antagonist counter-screen; AID 651994; shares compounds with Gli-Sufu block; Sufu-KO-LIGHT cells cytotoxicity, ATP luminescence; cytotoxicity, % at 5 µM; actives 32% (n = 2,500);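 active means mean cytotoxicity at 5 µM above about 25%, limit read from the data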;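 further: cells exposed to compound overnight for roughly 16 to 18 hours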
Wnt3a cs = counter-screen for Gli-SUFU antagonists: Wnt3a reporter inhibition; shares compounds with Gli-Sufu block; Wnt-LIGHT cells, Wnt3a-driven luciferase reporter, luminescence; inhibition, % at 6.25 µM; actives 20% (n = 2,500); AID 651995;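 active means mean inhibition above about 25%, limit read from the data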
Each line names hits and unclear results; the compound was inactive in the other large screens (follow-up assays come after a bar, where shown). Compounds with a hit are over-represented: about 0.83% of the library has one in this group of screens.

Cc1cccc2cc(-c3ccccc3)c(-c3ccccc3)c[n+]12	Gli-Sufu block 62 | Gli-Sufu confirm 52 | SufuKO cytotox 29 | Wnt3a cs inactive
CN1/C(=C/C=N/NC(=O)c2ccc([N+](=O)[O-])cc2)C(C)(C)c2ccccc21	none
CCCCCCCCCCOC(=O)Cn1c(COc2cccc(C)c2)[n+](C)c2ccccc21	none (no result: Gli-Sufu block)
O=C(c1ccccc1)N1CCN(CC#Cc2ccccc2)CC1	Gli-Sufu block 99 | Gli-Sufu confirm inactive | SufuKO cytotox inactive | Wnt3a cs inactive
Cc1ccnc(N/N=C/c2ccccc2)n1	none
CCC1CCCCN1C(=O)c1cc(COc2ccc3ncccc3c2)on1 (stereo not drawn)	Gli-Sufu block 72 | Gli-Sufu confirm 72 | SufuKO cytotox 35 | Wnt3a cs inactive
N#C/C(C(=O)N1CCOCC1)=c1/s/c(=C\c2ccccn2)c(=O)n1-c1ccccc1	none
COC(=O)c1[nH]c2cc(OC)ccc2c1NC(=O)CN1CCC(C(N)=O)(N2CCCCC2)CC1	Gli-Sufu block 75 | Gli-Sufu confirm inactive | SufuKO cytotox inactive | Wnt3a cs inactive
COC(=O)c1cc(S(=O)(=O)N2CCC(c3cc(OC)ccc3OC)C2)c[nH]1 (stereo not drawn)	none | Gli-Sufu confirm inactive | SufuKO cytotox 27.8 | Wnt3a cs inactive
COc1ccc(Nc2nc(N3CCOCC3)nc(N3CCOCC3)n2)c(OC)c1	Gli-Sufu block 59 | Gli-Sufu confirm inactive | SufuKO cytotox inactive | Wnt3a cs inactive
COc1ccc(N(CC(=O)NC2CCCCCC2)S(=O)(=O)c2c(C)nn(C)c2C)cc1	none | Gli-Sufu confirm inactive | SufuKO cytotox inactive | Wnt3a cs inactive
Cc1ccc(NC(=O)OC2CCC23CCCCC3)cc1 (stereo not drawn)	none (no result: Gli-Sufu block, LRH-1 inv ag, SRC3 inh, NCOA1 inh)
COC(=O)c1cc(S(=O)(=O)N2CCN(c3ccc([N+](=O)[O-])cc3)CC2)c[nH]1	none | Gli-Sufu confirm inactive | SufuKO cytotox inactive | Wnt3a cs inactive
CCOc1ccc(/C=C2\SC(=S)N(CCC(=O)N(CCO)c3ccccc3)C2=O)cc1	none | Gli-Sufu confirm inactive | SufuKO cytotox inactive | Wnt3a cs inactive
CCOc1cc(/C=C2/NC(=O)N(Cc3ccccc3F)C2=O)ccc1O	Gli-Sufu block 74 | Gli-Sufu confirm 71 | SufuKO cytotox inactive | Wnt3a cs 45
CC1(C)CC(=O)C2=C(C1)OC(c1ccncc1)C(C#N)=C2N (stereo not drawn)	none
CCC(Oc1ccccc1F)C(=O)Nc1ccc2c(c1)n(C)c(=O)n2C (stereo not drawn)	none | Gli-Sufu confirm inactive | SufuKO cytotox inactive | Wnt3a cs inactive
O=C(c1cc(Cl)cc(Cl)c1)N1CC[C@H]2[C@H](CCCN2Cc2ccc(F)cc2)C1	none (no result: Gli-Sufu block, LRH-1 inv ag, SRC3 inh, NCOA1 inh)
O=[N+]([O-])c1ccc(NCCCN2CCC(C(O)(c3ccccc3)c3ccccc3)CC2)cc1	none (no result: Gli-Sufu block, LRH-1 inv ag, SRC3 inh, NCOA1 inh)
COCCC1CCCCN1C(=O)c1cc(COc2ccc(-n3cncn3)cc2)on1 (stereo not drawn)	Gli-Sufu block 58 | Gli-Sufu confirm 68 | SufuKO cytotox inactive | Wnt3a cs 40
CCN1C(=O)CCN(C2CCCC2)c2nc(Nc3ccc(C(=O)NC4CCN(C)CC4)cc3OC)ncc21	Gli-Sufu block 71.5 | Gli-Sufu confirm 60.4 | SufuKO cytotox inactive | Wnt3a cs inactive
Cc1ccc(-n2c(SCC(=O)Nc3ccccc3-c3ccccc3)nnc2-c2cccs2)cc1	none (no result: Gli-Sufu block, LRH-1 inv ag, SRC3 inh, NCOA1 inh)
COc1ccc(CC2C(=O)NC(C)C(=O)N(C)C3Cc4ccc(cc4)Oc4cc(ccc4O)CC(C(=O)NC(C)C(=O)NC(C)C(=O)N2C)N(C)C3=O)cc1 (stereo not drawn)	Gli-Sufu block 91, LRH-1 inv ag 98, SRC3 inh 94, NCOA1 inh 94, NCOA2 inhibitor 76 | Gli-Sufu confirm 96 | SufuKO cytotox 90 | Wnt3a cs 104
O=C(CSc1nnc(SCc2cccc3ccccc23)s1)c1ccc(F)cc1	none (no result: Gli-Sufu block, LRH-1 inv ag, SRC3 inh, NCOA1 inh)
CC(COc1cccc(Cl)c1)CN1CCC(C(O)(c2ccccc2)c2ccccc2)CC1 (stereo not drawn)	none (no result: Gli-Sufu block, LRH-1 inv ag, SRC3 inh, NCOA1 inh)
CCN(CC)S(=O)(=O)c1ccc(C)c(NC(=S)N2CCN(Cc3ccc4c(c3)OCO4)CC2)c1	Gli-Sufu block 64 | Gli-Sufu confirm inactive | SufuKO cytotox inactive | Wnt3a cs inactive
COc1ccc(-n2c(SCC(=O)Nc3ccc(Oc4ccccc4)cc3)nnc2-c2cccnc2)cc1	none (no result: Gli-Sufu block, LRH-1 inv ag, SRC3 inh, NCOA1 inh)
COc1ccc(NS(=O)(=O)c2ccc(C)c(C(=O)OC(C)C(=O)N3CCOCC3)c2)cc1 (stereo not drawn)	none
O=C(CCCl)NC1CCCCN(Cc2ccc(OC(F)(F)F)cc2)C1=O (stereo not drawn)	none (no result: Gli-Sufu block, LRH-1 inv ag, SRC3 inh, NCOA1 inh)
Cc1csc(NC(=O)CSCC(=O)Nc2ccccc2)n1	Gli-Sufu block 99 | Gli-Sufu confirm inactive | SufuKO cytotox inactive | Wnt3a cs inactive
CN(/N=C\c1ccc(O)c(O)c1)c1nc(-c2ccccc2)cc(-c2ccccc2)n1	Gli-Sufu block 90.5 | Gli-Sufu confirm 81.5 | SufuKO cytotox 25.6 | Wnt3a cs 88.6
COc1ccc(Cn2cc(CN3[C@H](CC(C)C)COc4cc(Br)ccc4S3(=O)=O)nn2)cc1	none (no result: Gli-Sufu block, LRH-1 inv ag, SRC3 inh, NCOA1 inh)
COc1cccc(/C=N\NC(=O)c2ccc(Cn3cc(Br)c([N+](=O)[O-])n3)o2)c1O	Gli-Sufu block 55.9 | Gli-Sufu confirm 50.0 | SufuKO cytotox inactive | Wnt3a cs 47.1
COc1ccc(N(CC(=O)Nc2ccc(OC)cc2OC)S(=O)(=O)c2ccccc2)cc1	none
COCCCNC(=O)C[C@H]1C[C@@]2(C(=O)OC)C(=C[C@H](COCc3ccccc3)O[C@@H]2C)N(Cc2ccc(Cl)cc2Cl)C1=O	none (no result: Gli-Sufu block, LRH-1 inv ag, SRC3 inh, NCOA1 inh)
Cc1ccc(-n2c(SCC(=O)Nc3ccc(S(=O)(=O)Nc4cc(C)nc(C)n4)cc3)nnc2-c2ccc(C(C)(C)C)cc2)cc1	none (no result: Gli-Sufu block, LRH-1 inv ag, SRC3 inh, NCOA1 inh)
Cc1cc(C)nc(N/N=C2/CCCC/C2=C\c2ccccc2)n1	Gli-Sufu block 74 | Gli-Sufu confirm inactive | SufuKO cytotox inactive | Wnt3a cs inactive
S=c1[nH]nc(-c2cc(-c3ccccc3)n[nH]2)n1/N=C/c1cccc2ccccc12	none (no result: Gli-Sufu block, LRH-1 inv ag, SRC3 inh, NCOA1 inh)
CCOC(=O)N1CCC(N(C(=O)Nc2ccc(Cl)c(Cl)c2)C(C)CC)CC1 (stereo not drawn)	Gli-Sufu block 65 | Gli-Sufu confirm inactive | SufuKO cytotox inactive | Wnt3a cs inactive
COc1cc(/C=N\NC(=O)c2ccc(Cn3nc([N+](=O)[O-])c(Cl)c3C)o2)ccc1O	none
O=C1CSc2ccc(C(=O)N3CCCC(C(=O)N4CCCN(Cc5ccccc5)CC4)C3)cc2N1 (stereo not drawn)	none (no result: Gli-Sufu block, LRH-1 inv ag, SRC3 inh, NCOA1 inh)
C[C@H](O)[C@@H]1CN2CCc3c([nH]c4c(-c5ccc6c(c5)OCO6)cccc34)[C@@H]2C[C@@H]1N(C)C(=O)Nc1ccccc1	none (no result: Gli-Sufu block, LRH-1 inv ag, SRC3 inh, NCOA1 inh)
C[C@@H]1/C=C/CC(=O)N[C@H](c2cccc(Br)c2)[C@H](C)/C=C/CC(=O)N[C@@H]1c1cccc(Br)c1	none (no result: Gli-Sufu block, LRH-1 inv ag, SRC3 inh, NCOA1 inh)
CCOc1ccc(C2CC(c3ccc(OC)cc3)n3ncnc3N2)cc1 (stereo not drawn)	none
CCOc1cc(C(=O)OCc2ccc([N+](=O)[O-])cc2)ccc1OCC(=O)N1CCOCC1	none
